Rows were chosen to be rich in hits. Some 5.5% of all compounds tested hit in one or more screens of this group.
uPA surface inh: inhibitors of cell surface uPA generation | Potency, µM (series often up to 38.3 µM), inactives show at the top dose activity change, negative = inhibition, actives largely listed as inhibitors | AID 540303 | 330,000 compounds, 0.31% hits | cell surface uPA generation assay, qHTS; active = well fitted inhibition curve with a large enough effect; inconclusive = small, poorly fitted or top-dose-only effect; inactive = no such curve, though single readings can be large or run the other way; tested in mouse RAW 264.7 cells; also: % is scaled to controls: 0 for no effect and ±100 for the full control effect; nearly all actives have a fitted effect of over 55% in size
BCR signal inh: chronic active BCR signaling inhibition; ABC-DLBCL IkBa-CBG/CBR reporter, luminescence ratio, 4 h; Potency, µM (titrated, usually from 46.1 µM), for the others: at the highest dose activity change, negative = inhibition, hits mostly inhibitors; 340,000 compounds, 0.05% hits; AID 493014; active = well fitted inhibition curve with a large enough effect in the signal ratio, with a control signal flat, not every such curve was filed as active; inconclusive = small, poorly fitted or top-dose-only effect, or effect the other way, or a change in a side signal; the % refers to the signal ratio;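 also: plate controls were basal doxycycline-induced cells for no effect and cells given 10 µM MG132 for full effect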
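Concentration-response series (up to 46 uM) were applied to TMD8 dual-reporter cells for 4 h at 37C with doxycycline. Green/red ratio, after filter-overlap correction, defined %Activity; red signal alone was normalised to basal cells and zero luminescence.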
Integrin act MD: activates integrin-mediated alleviation for muscular dystrophy. alpha7betagal myoblasts, beta-gal FDG fluorescence, 48 h. Potency, µM (series often up to 38.3 µM), for inactives: top-dose activation, hits mostly activators. 350,000 compounds, 0.064% hits;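 also: 100% = response of the positive control SU9516; nearly all actives have a fitted effect of over 60% in size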
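Alpha7betagal+/- myoblasts (passage 13) were plated 16-24 hr, then exposed to compounds (1:260 dilution of DMSO stock) for 48 hours at 37C. After MPER lysis, β-galactosidase reporter activity was read as FDG fluorescence (ex 480/em 540) after 30 minutes.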
VP16 counter: inhibits Gal4-VP16 luciferase reporter, ROR gamma counter-screen. 310,000 compounds, 3.5% hits. AID 2546. Drosophila S2 Gal4-VP16 UAS-luciferase, luminescence, 20 h. Potency, µM (series often up to 53.6 µM), for the others: top-dose activity, negative = inhibition, usual class: inhibitors;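 also: Gal4-VP16 expression switched on by copper sulfate through the metallothionein promoter; % is scaled to controls: 0 for no effect and ±100 for the full control effect; nearly all actives have a fitted effect of over 50% in size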
Mito fusion act: blocks mitochondrial division or promotes mitochondrial fusion; S. cerevisiae fusion-defective mutant growth rescue, CellTiterGlo 48 h; Potency, µM (series often up to 46.1 µM), for the others: at the top dose growth rescue (activation), usual class: activators; 320,000 compounds, 0.23% hits; AID 485298; also: % of control where 0% means no effect; nearly all actives have a fitted effect of over 45% in size
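Compounds are tested for their ability to restore growth of mitochondrial fusion-defective yeast strains at non-permissive 37C in YPEG medium over 48 hours. Viability is quantified by luciferase luminescence.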
RORgamma inh: blocks mouse ROR gamma transcriptional activity; P51450; Drosophila S2 Gal4-RORgamma UAS-luciferase reporter, 20 h; Potency, µM (highest dose often 53.6 µM), for inactives: at the highest dose activity change, negative = inhibition, usual class: inhibitors; 310,000 compounds, 5.4% hits; AID 2551; also: % is scaled to controls: 0 for no effect and ±100 for the full control effect; nearly all actives have a fitted effect of over 60% in size
Target sequence (P51450 whole entry, looked up, the tested form may be a part): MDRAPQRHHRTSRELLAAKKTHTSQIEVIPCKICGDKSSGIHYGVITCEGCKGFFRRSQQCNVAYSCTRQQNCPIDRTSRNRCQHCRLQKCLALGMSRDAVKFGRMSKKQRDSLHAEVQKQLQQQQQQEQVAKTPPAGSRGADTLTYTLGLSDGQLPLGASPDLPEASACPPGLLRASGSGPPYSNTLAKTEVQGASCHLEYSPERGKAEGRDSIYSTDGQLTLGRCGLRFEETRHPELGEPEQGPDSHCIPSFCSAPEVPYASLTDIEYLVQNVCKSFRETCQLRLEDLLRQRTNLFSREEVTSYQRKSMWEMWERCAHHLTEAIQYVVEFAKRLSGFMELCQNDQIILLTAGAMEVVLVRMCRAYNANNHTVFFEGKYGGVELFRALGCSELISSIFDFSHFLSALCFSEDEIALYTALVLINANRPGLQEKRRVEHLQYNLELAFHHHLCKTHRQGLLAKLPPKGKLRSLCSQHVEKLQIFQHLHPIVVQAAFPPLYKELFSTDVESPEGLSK
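A Gal4/UAS one-hybrid system in insect cells: metallothionein-promoter Gal4–ROR gamma fusion plus Photinus luciferase reporter. Copper sulfate 700 uM final, 20 hr ambient incubation, luminescent detection after 10 min with reagent.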
* hit, by the source's call; ? = inconclusive; . = not tested or not shown; ! = not confirmed by another sample; [ ] = remark or other dose. Unless noted, calls follow the shape of the dose curve; as a rule, active = well fitted curve in the direction sought with a large enough effect; inconclusive = small, poorly fitted or top-dose-only effect, or another doubt; inactive = no such curve, though single readings can be large; an effect the other way counts as inactive or inconclusive. Potency is read from the fitted curve at half-maximal effect.

SMILES	uPA surface inh	BCR signal inh	Integrin act MD	VP16 counter	Mito fusion act	RORgamma inh
Cn1c(=O)cnc2cnc(Nc3ccccc3)nc21	.	.	.	6%	.	?
CC(C)(C)C1CCC(=NNC(=S)Nc2cccnc2)CC1 (stereo not given)	-1%	1%	-13%	-6%	-4%	?
Cc1cc(S(=O)(=O)N2CCCC(C)C2)ccc1-n1cnnn1 (stereo not given)	-15%	-9%	-4%	4%	11%	-21%
O=c1c2sccc2[nH]c(=S)n1-c1ccccc1	0%	4%	11%	3.5µM*	4%	?
COc1ccc(S(=O)(=O)N2CCCCCC2)cc1C(=O)N1CCN(C(C)=O)CC1	.	.	-18%	.	.	.
COc1c(Cl)ccc(Cl)c1C(=O)O	.	.	.	4%	.	4%
COc1cccc(/C=N/Nc2nnc(C)n2N)c1O	-5%	?	0%	3.2µM*	-6%	2.2µM*
N#CC1=C2SCN(c3ccccc3)CN2C(=O)CC1c1c(Cl)cccc1Cl (stereo not given)	-12%	?	-25%	?	14%	16µM*
Cc1cc(C)c(C(=O)N(CCN(C)C)CC2CCCN(Cc3ccccc3F)C2)o1 (stereo not given)	7%	10%	-29%	1%	0%	2%
COc1ccc(-c2csc(NC(=S)NC(=O)c3ccc(S(=O)(=O)N(C)C)cc3)n2)cc1OC	1%	?	38%	?	0%	2.8µM*
NCCCC[C@H](NC(=O)[C@H](CCCN=C(N)N)NC(=O)[C@H](CO)NC(=O)[C@H](CCCN=C(N)N)NC(=O)[C@@H](N)Cc1ccc(O)cc1)C(=O)N[C@@H](Cc1ccc(O)cc1)C(=O)N[C@@H](CO)C(=O)N[C@@H](CO)C(=O)N[C@@H](Cc1c[nH]c2ccccc12)C(=O)N[C@@H](Cc1ccc(O)cc1)C(=O)O	.	.	.	4%	.	-19%
Fc1ccc(-c2nc3n(n2)Cc2ccccc2-3)cc1	-10%	?	9%	?	2%	0%
CC(=O)N1CCN(C(c2ccccc2)c2ccccc2)CC1	0%	.	21%	.	.	28%
O=C(NC(=S)N1CCCCC1)C12CC3CC(CC(C3)C1)C2	7%	7%	-1%	13µM*	3%	7.1µM*
S=C1NC2(CCCC2)Nc2ccccc21	0%	2%	-11%	?	-2%	0.35µM*
NC(=S)NN=Cc1ccc(-c2ccc(S(=O)(=O)Nc3ncccn3)cc2)o1	1%	1%	4%	.	.	.
C=CCn1c(CCn2c3ccccc3c3ccccc32)n[nH]c1=S	-1%	-17%	-4%	3.2µM*	11%	4µM*
COc1ccccc1C=NNC(=O)c1ccncc1	16%	.	-6%	.	.	.
Cc1ccc(SC(=O)c2c([N+](=O)[O-])c(C)nn2C)cc1	6%	?	-27%	3.5µM*	-3%	4µM*
CN1C(=O)/C(=C/c2cc3c(cc2Br)OCO3)NC1=S	1%	-1%	-26%	?	6%	4.5µM*
CC(C)Oc1ccc(C2CC(=O)N(c3cccc(Br)c3)C2=O)cc1 (stereo not given)	-5%	-4%	3%	-16%	-8%	?
Nc1ccc(C(=O)N/N=C/c2cn(Cc3ccc(F)cc3)c3ccccc23)cc1	3%	?	?	?	0%	-142%
CCCN1CCC(=O)N([C@H](CN=[N+]=[N-])Cc2ccccc2)CC1	-1%	-2%	-1%	17%	0%	1%
COC(=O)c1cc(NC(=O)CSC2=NCCS2)cc(C(=O)OC)c1	-1%	?	-13%	7%	-9%	-17%
CCOC(=O)c1c(C)[nH]c(C(=O)OCC(O)=C(C#N)c2nc3ccccc3[nH]2)c1C	3%	.	-10%	.	.	.
SMILES	uPA surface inh	BCR signal inh	Integrin act MD	VP16 counter	Mito fusion act	RORgamma inh
CC1CCCCC1NC(=O)CCCn1c(=S)[nH]c2ccccc2c1=O (stereo not given)	1%	0%	-15%	12%	-1%	?
CCCCN1CNC(=S)N(CCc2ccc(OCC)c(OCC)c2)C1	-2%	-1%	-12%	14µM*	-3%	3.2µM*
CC(C)CC(NC(=O)NC(CCC(=O)O)C(=O)O)C(=O)O (stereo not given)	.	.	.	3%	.	2%
COc1ccc(OC)c(/C=N/NC(=O)CCN2CCN(C(c3ccccc3)c3ccccc3)CC2)c1	8%	1%	-8%	?	7%	10µM*
CC1=NN(c2nc(C)cc(C)n2)C(=O)C1CCC(C)C (stereo not given)	.	-16%	-6%[7.66 µM]	7.9µM*	-1%	2µM*
CCOC(=O)C1(Cc2cccc(OC)c2)CCN(Cc2ccccc2)CC1	-3%	-6%	-1%	-1%	-4%	-1%
CN1CCN(c2ccnc(-c3cccc(NS(C)(=O)=O)c3)n2)CC1	.	.	.	-6%	.	-10%
C/C(=N/NC(=O)c1cc(-c2ccccc2)nc2c(Cl)cccc12)c1cccnc1	-19%	-2%	-31%	11µM*	5%	18µM*
Clc1ccc(-n2nnnc2SCc2c(-c3ccccc3)nc3sccn23)cc1	4%	7%	28%	6.3µM*	7%	?
Cc1ccc(-n2[nH]c(C)c(/C=N/n3c(C)nc4ccccc4c3=O)c2=O)cc1	-28%	?	7%	?	-19%	18µM*
Cc1c(Cl)cccc1NC(=S)N(Cc1ccco1)C(C)c1ccccn1 (stereo not given)	-17%	-8%	-37%	?	6%	10µM*
CCC1NC(=S)NC(C)=C1C(=O)c1ccccc1 (stereo not given)	-7%	6%	10%	-21%	-28%	10µM*
CC1(CCc2ccccc2)NC(=S)N(c2ccc(Cl)cc2)N1 (stereo not given)	4%	?	17%	?	1%	10µM*
COCCn1c(/C=C/c2ccccc2)nc2ccccc21	?	2%	14%	?	-7%	11µM*
CCC(C(=O)O)C1OC(C(C)C(O)C(C)C(=O)C(CC)C2OC3(C=CC(O)C4(CCC(C)(C5CCC(O)(CC)C(C)O5)O4)O3)C(C)CC2C)C(C)CC1C (stereo not given)	.	.	.	0.45µM*	.	0.89µM*
COc1ccc(NS(=O)(=O)c2ccc(-c3coc(C)n3)cc2)cc1OC	-19%	3%	-3%	1.4µM*	-27%	?
CCOc1cccc(-c2c(C(=O)N/N=C/c3ccc(C)s3)nnn2-c2nonc2N)c1	5%	?	-12%	4µM*	-4%	2.5µM*
COCCNC(=S)N(c1ccccc1)C(C)C	0%	4%	12%	8%	-2%	-28%
O=[N+]([O-])c1cc(S(=O)(=O)N2CCCCCC2)ccc1Cl	5%	-1%	-12%	3%	8%	-43%
S=c1[nH]nc(COc2cccc(Cl)c2)n1Cc1ccccc1	0%	0%	-32%	?	4%	1.4µM*
COc1cc(-c2noc(C3CCCN(C(=O)c4c(F)cccc4F)C3)n2)cc(OC)c1OC (stereo not given)	13%	?	25%	2%	-9%	3%

Screens from PubChem.
